Among the data in PubChem BioAssay (NCATS) are Potency values, retold here.

Results filed as inconclusive are left out. Calls of active or inactive are those of the source. Calls follow the shape of the dose curve; as a rule, active = well fitted inhibition curve with a large enough effect; inconclusive = small, poorly fitted or top-dose-only effect; inactive = flat fitted curve, though single readings scatter.

Common to all, as to experiment: qHTS profiling for inhibitors of Plasmodium falciparum proliferation (AID 504749); also: nearly all actives have a fitted effect of over 60% in size
Conditions in all cases: P. falciparum in erythrocytes, SYBR Green DNA, 72 h; series mostly up to 28.7 µM
(In general: qHTS replaces the single test concentration by a dilution series.)

In one test the test system is CP185. An outline of the steps: (§1)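 Infected RBCs, 0.3% parasitemia/2.5% Hct final; cpd 72 h, 37 C, 5% CO2; lysis buffer with saponin/triton/SYBR Green I, o/n RT dark; FI 485/535; norm. to artemisinin (0.29 uM) and DMSO.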
The subject of a further test is CP191. In a few lines:
as §1

Another test has as its system CP192. An outline of the steps:
as §1

The subject of another test is CP194. In a few lines:
as §1

A further test has as its system CP201. An outline of the steps: as §1
The next test deals with CP203. An outline of the steps: as §1
The next test relates to CP211. An outline of the steps: as §1
The subject of a further test is CP215. In a few lines: as §1
A further test concerns CP217. In a few lines: as §1
For a further test, the system named is CP237. An outline of the steps: as §1
Potency is read from the fitted curve at half-maximal effect.

`CCCOC(=O)c1ccccc1`: the Potency entry in the test on CP185, with CP191, with CP192, in the test with CP194, in the test on CP201 and in the test with CP203 was “inactive” throughout. For the same molecule, the Potency result in the test on CP211, in the test on CP215, with CP217 and with CP237 was “inactive” in each case.
Consider `Cc1ccc2nc(N)[nH]c(=O)c2c1Sc1ccncc1`, for which the Potency with CP185 is 5.01 µM (active); with CP191, 2.51 µM (active). Also, the Potency entry in the test on CP192, in the test with CP194, in the test with CP201 and with CP203 was “inactive” in each case.
`COc1ccc2c(c1)C(=O)N(CCc1ccc(S(=O)(=O)NC(=O)NC3CCCCC3)cc1)C(=O)C2(C)C`: the Potency entry in the test on CP185, in the test with CP191, in the test on CP192, in the test with CP194, in the test on CP201 and in the test on CP203 was “inactive” in each case. In addition, the Potency entry in the test with CP211, in the test with CP215, in the test with CP217 and with CP237 was “inactive” in each case.
For the molecule `CC[C@@]1(c2ccccc2)NC(=O)N(C)C1=O`, the Potency result in the test on CP185, in the test on CP191, with CP192, with CP194, in the test on CP201 and in the test on CP203 was “inactive” each time. For the same molecule, the Potency entry in the test on CP211, in the test on CP215, in the test with CP217 and with CP237 was “inactive” in each case.
Regarding `O=C1OC(OC(=O)c2cccnc2Nc2cccc(C(F)(F)F)c2)c2ccccc21` (stereo not drawn), the Potency result with CP185, in the test with CP191, in the test with CP192, in the test on CP194, in the test with CP201 and with CP203 was “inactive” in each case. The Potency entry in the test with CP211, in the test on CP215, in the test on CP217 and with CP237 was “inactive” in each case.
With `O=C(O)[C@@H]1CSCN1`, the Potency entry with CP185, in the test on CP191, in the test with CP192, in the test with CP194, in the test with CP201 and with CP203 was “inactive” throughout. Also, the Potency entry with CP211, with CP215, in the test on CP217 and with CP237 was “inactive” in each case.
Regarding `CCC(=O)Nc1ccc(O)cc1`, the Potency result with CP185, with CP191, in the test on CP192, in the test on CP194, with CP201 and in the test with CP203 was “inactive” each time. The Potency result in the test on CP211, in the test on CP215, in the test with CP217 and in the test with CP237 was “inactive” in each case.
In the case of `Oc1cccc(O)c1`, the Potency entry with CP185, in the test with CP191, with CP192, in the test with CP194, with CP201 and in the test with CP203 was “inactive” each time. Moreover, the Potency result in the test with CP211, in the test with CP215, in the test with CP217 and in the test on CP237 was “inactive” in each case.
For `CCOC(=O)c1ccc(O)cc1`, the Potency result in the test on CP185, in the test on CP191, in the test on CP192, with CP194, in the test on CP201 and in the test on CP211 was “inactive” in each case. For the same molecule, the Potency entry in the test on CP215, with CP217 and with CP237 was “inactive” throughout.
Regarding `NC(CSCC(=O)O)C(=O)O` (stereo not drawn), the Potency result with CP185, in the test with CP191, in the test on CP192, in the test on CP194, with CP201 and with CP203 was “inactive” in each case. Besides, the Potency result in the test on CP211, in the test with CP217 and in the test with CP237 was “inactive” each time.
`CC(=O)CCC(=O)O`: the Potency result with CP185, in the test with CP191, in the test with CP192, with CP194, in the test with CP201 and in the test on CP203 was “inactive” throughout. For the same molecule, the Potency result with CP211, in the test with CP215, in the test with CP217 and with CP237 was “inactive” throughout.
Turning to `O=Cc1ccccc1C=O`, the Potency entry with CP185, in the test with CP191, in the test on CP192, in the test on CP194, with CP201 and with CP203 was “inactive” throughout. The Potency entry in the test on CP211, in the test on CP217 and with CP237 was “inactive” each time.
For the molecule `CC12CCC(CC1)C(C)(C)O2`, the Potency entry in the test with CP185, in the test with CP191, in the test with CP192, with CP194, with CP201 and in the test with CP203 was “inactive” each time. Moreover, the Potency entry in the test with CP211, with CP215, in the test with CP217 and in the test on CP237 was “inactive” in each case.
For the molecule `O=C(O)c1ccccc1O`, the Potency entry in the test on CP185, with CP191, with CP192, in the test with CP194, with CP201 and in the test with CP203 was “inactive” each time. Further, the Potency result in the test on CP211, in the test with CP215, in the test on CP217 and in the test with CP237 was “inactive” each time.
With `OCC(O)CN1CCN(c2ccccc2)CC1` (stereo not drawn), the Potency entry in the test on CP185, in the test on CP191, with CP192, in the test with CP194, with CP201 and in the test with CP203 was “inactive” in each case. The Potency result in the test on CP211, in the test with CP215, in the test on CP217 and in the test on CP237 was “inactive” each time.
`CC1(C)OC(=O)NC1=O`: the Potency entry in the test with CP185, with CP191, in the test on CP192, in the test on CP194, in the test on CP201 and in the test on CP203 was “inactive” throughout. Moreover, the Potency result in the test on CP211, with CP217 and with CP237 was “inactive” throughout.
`COc1ccc(Cl)cc1C(=O)NCCc1ccc(S(=O)(=O)NC(=O)NC2CCCCC2)cc1`: the Potency result in the test on CP185, in the test with CP191, with CP192, in the test on CP194, in the test on CP201 and in the test on CP203 was “inactive” in each case. Also, the Potency entry in the test on CP211, in the test with CP217 and in the test with CP237 was “inactive” in each case.
Consider `COc1ccccc1O`, for which the Potency entry in the test on CP185, in the test with CP191, in the test with CP192, in the test with CP194, with CP201 and in the test on CP203 was “inactive” in each case. Further, the Potency result with CP211, in the test on CP215, with CP217 and with CP237 was “inactive” each time.
For the molecule `CCn1cc(C(=O)O)c(=O)c2cnc(N3CCNCC3)nc21`, the Potency result with CP185, in the test on CP191, in the test on CP192, in the test with CP194, in the test with CP201 and in the test on CP203 was “inactive” in each case. Moreover, the Potency entry with CP211, in the test with CP217 and with CP237 was “inactive” each time.
Consider `O=S(=O)(O)NC1CCCCC1`, for which the Potency entry in the test with CP185, with CP191, in the test on CP192, in the test with CP194, in the test with CP201 and in the test on CP203 was “inactive” in each case. Besides, the Potency result with CP211, in the test on CP215, with CP217 and in the test on CP237 was “inactive” throughout.
For `O=C(O)c1ccccn1`, the Potency entry in the test with CP185, in the test with CP191, in the test with CP192, in the test on CP194, in the test on CP201 and in the test on CP203 was “inactive” each time. Moreover, the Potency entry in the test on CP211, in the test with CP217 and in the test with CP237 was “inactive” each time.
For `C=Cc1c(C)c2cc3[nH]c(cc4nc(cc5nc(cc1[nH]2)C(C)=C5CCC(=O)O)C(CCC(=O)O)=C4C)c(C)c3C=C`, the Potency result in the test with CP185, in the test with CP191, with CP192, with CP194, in the test with CP201 and with CP211 was “inactive” in each case. In addition, the Potency entry in the test with CP215, with CP217 and in the test on CP237 was “inactive” throughout.
With `O=C(O)COc1nn(Cc2ccccc2)c2ccccc12`, the Potency entry in the test on CP185, with CP191, in the test with CP192, in the test on CP194, with CP201 and with CP203 was “inactive” each time. Moreover, the Potency entry in the test with CP211, with CP215, in the test with CP217 and in the test on CP237 was “inactive” in each case.
In the case of `Nc1ccc(S(=O)(=O)NC(=O)c2ccccc2)cc1`, the Potency entry with CP185, with CP191, in the test on CP192, in the test with CP194, in the test with CP201 and with CP203 was “inactive” each time. Moreover, the Potency entry with CP211, in the test with CP215, in the test on CP217 and in the test on CP237 was “inactive” in each case.
Take `Cc1c(Cl)cccc1Nc1ccccc1C(=O)O`: the Potency result in the test with CP185, in the test with CP191, with CP192, with CP194, with CP201 and in the test on CP203 was “inactive” throughout. Further, the Potency result in the test with CP211, with CP215, in the test on CP217 and with CP237 was “inactive” each time.
